# Measurements: PubChem BioAssay (NCATS)
# Records with an inconclusive call do not appear. Where a call stands in place of a potency, no number is given. Activity calls are given as the source filed them. Unless noted, calls come from the whole dose curve; as a rule, active = well fitted curve in the direction sought with a large enough effect; inconclusive = small, poorly fitted or top-dose-only effect, or another doubt; inactive = no such curve, though single readings can be large; an effect the other way counts as inactive or inconclusive.
# Assays:
# [1] = Cell Viability - LYMP2-007 (AID 979);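 note: cells exposed to compound for 24 h before reading; nearly all actives have a fitted effect of over 60% in size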
# How it was run: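 Human lymphoblastoid cells (2500/well) were plated in complete medium, incubated 5 hr at 37 C, then exposed to compounds for 24 hr at 37 C. Intracellular ATP was read by CellTiter-Glo luminescence after 30 min at room temperature; AC50 from Hill fits.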
# [2] = Cell Viability - LYMP2-008 (AID 980); note: nearly all actives have a fitted effect of over 60% in size
# How it was run: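 Human lymphoblastoid cells (2500/well) were plated, held 5 hr at 37 C, then exposed to compounds for 24 hr at 37 C in complete medium. Intracellular ATP was read by CellTiter-Glo luminescence; AC50 from Hill-fitted concentration-response.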
# [3] = Cell Viability - LYMP2-014 (AID 983); note: series mostly up to about 92 µM; nearly all actives have a fitted effect of over 50% in size
# How it was run: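 Human lymphoblastoid cells (2500/well) were pre-incubated 5 hr at 37 C, then exposed to compounds in complete medium for 24 hr at 37 C. Intracellular ATP was read by CellTiter-Glo luminescence after 30 min at room temperature; AC50 from Hill fits.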
# [4] = Cell Viability - LYMP2-016 (AID 984); note: nearly all actives have a fitted effect of over 55% in size
# How it was run: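 Concentration-dependent ATP depletion measured in LYMP2-016 lymphoblastoid cells, 24 h, 37 C; luciferase-based luminescent detection; Hill-equation AC50.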
# [5] = Cell Viability - LYMP2-018 (AID 985);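 note: compound exposure lasted 24 hr at 37 °C; nearly all actives have a fitted effect of over 50% in size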
# How it was run: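 Human lymphoblastoid cells (2500/well) were pre-incubated 5 hr at 37 C, then exposed to compounds for 24 hr at 37 C in complete medium. Viability was read as intracellular ATP by CellTiter-Glo luminescence; AC50 values came from Hill-equation fits.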
# [6] = Cell Viability - LYMP2-020 (AID 986); note: series mostly up to about 92 µM; nearly all actives have a fitted effect of over 55% in size
# How it was run: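 Human lymphoblastoid cells, 2500/well, were pre-incubated 5 hr at 37 C, then exposed to compounds for 24 hr at 37 C in complete medium. Intracellular ATP was read by CellTiter-Glo luminescence, and AC50 was derived by Hill fitting of concentration-response data.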
# [7] = Cell Viability - LYMP2-024 (AID 988); note: nearly all actives have a fitted effect of over 60% in size
# How it was run: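 Human lymphoblastoid cells (2500/well) in complete medium were preincubated 5 hr at 37 C, then exposed to compounds for 24 hr at 37 C. Intracellular ATP was read by CellTiter-Glo luminescence; AC50 from Hill-equation fits of concentration-response data.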
# [8] = Cell Viability - LYMP2-026 (AID 989); note: nearly all actives have a fitted effect of over 50% in size
# How it was run: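 Human lymphoblastoid cells (2500/well) in complete medium were preincubated 5 hr at 37 C, then exposed to compounds for 24 hr at 37 C. Cellular ATP was read by CellTiter-Glo luminescence; AC50 from Hill-equation fits of concentration-response data.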
# [9] = Cell Viability - LYMP1-002 - Assay at 24 hr (AID 993)
# How it was run: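 Human lymphoblastoid LYMP1-002 cells, 2500/well in complete medium, were treated with compounds for 24 h at 37 C; intracellular ATP was read by CellTiter-Glo luminescence. AC50 values came from Hill-equation fits of qHTS concentration-response data.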
# [10] = Cell Viability - LYMP1-002 - Assay at 40 hr (AID 994); note: nearly all actives have a fitted effect of over 60% in size
# How it was run: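 Human lymphoblastoid cells, 2500/well in complete medium, were preincubated 5 hr at 37 C, then exposed to compounds for 40 hr at 37 C. Intracellular ATP was read by CellTiter-Glo luminescence after 30 min at room temperature; AC50 from Hill-equation fits.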
# [11] = qHTS Assay for Identification of Small Molecule Inducers of Hypoxia Response (AID 2120; active = well fitted curve in the direction sought with a large enough effect in the signal ratio, with a control signal flat, not every such curve was filed as active; the % refers to the signal ratio)
# How it was run: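 HRE-beta-lactamase reporter in CellSensor HRE-bla ME-180 cells, 2500 cells/well in Opti-MEM with 0.5% dialyzed FBS; compounds tested as titration series, 17 h at 37 degrees C. CCF4 substrate 2.5 h at room temperature; AC50 from 460/530 nm ratio.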
# [12] = molecular target: Androgen receptor (Homo sapiens) (UniProt P10275); assay: qHTS assay for small molecule agonists of androgen receptor signaling (AID 588515; active = well fitted curve in the direction sought with a large enough effect in the signal ratio, with a control signal flat; the % refers to the signal ratio); conditions: AR-UAS-bla HEK293, beta-lactamase ratio, agonist 16 h; stronger effect = higher value
# How it was run: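 EC50 and efficacy came from Hill fits of titrations (up to 92 uM) normalized to 30 nM R1881 as 100% and DMSO as 0%. Compound exposure was 16 h at 37 C on AR-UAS-bla HEK293 cells, with a 405/460/530 nm CCF4 fluorescence read.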
# [13] = molecular target: Glucocorticoid receptor (Homo sapiens) (UniProt P04150); assay: qHTS assay for small molecule agonists of glucocorticoid receptor signaling (AID 588532; active = well fitted curve in the direction sought with a large enough effect in the signal ratio, with a control signal flat; the % refers to the signal ratio); conditions: HeLa MMTV-bla, beta-lactamase ratio, agonist, 18 h; stronger effect = higher value; percent of dexamethasone control, DMSO zero
# How it was run: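 Quantitative HTS using CellSensor MMTV-bla HeLa cells in charcoal/dextran-treated serum; compounds tested up to 92 uM. After 18 h at 37 C, CCF4 dye reported reporter induction.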
# [14] = molecular target: Peroxisome proliferator-activated receptor gamma (Homo sapiens) (UniProt P37231); assay: qHTS assay for small molecule agonists of peroxisome proliferator-activated receptor gamma signaling (AID 588536; active = well fitted curve in the direction sought with a large enough effect in the signal ratio, with a control signal flat, not every such curve was filed as active; the % refers to the signal ratio)
# How it was run: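 HEK293 UAS-bla reporter line, 1% charcoal/dextran FBS; titration, 16 h, 37 C; CCF4 loading 2 h RT; fluorescence 460/530 nm. Normalized to rosiglitazone 2 uM = 100%, DMSO = 0%.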
# [15] = molecular target: Vitamin D3 receptor (Homo sapiens) (UniProt P11473); assay: qHTS assay for small molecule antagonists of vitamin D receptor signaling (AID 588541; calls by dose curve;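 note: receptor activated by calcitriol during compound treatment; series mostly up to about 77 µM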)
# How it was run: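 Antagonist-mode beta-lactamase reporter assay: HEK293T VDR-UAS-bla cells were exposed to titrated compound alongside 1-alpha,25-dihydroxyvitamin D3 at 3 nM final for 16 h. Values were normalized to the 50 nM agonist control and DMSO basal, with IC50 and efficacy from Hill equation fits.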
# [16] = molecular target: Vitamin D3 receptor (Homo sapiens) (UniProt P11473); assay: qHTS assay for small molecule agonists of vitamin D receptor signaling (AID 588543; calls by dose curve)
# How it was run: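 Measured: β-lactamase reporter activity (CCF4, 405 nm excitation, 460/530 nm emission) in HEK293T VDR-UAS-bla cells after 16 h compound exposure at 37 °C. Normalization against 50 nM 1α,25-dihydroxyvitamin D3 and DMSO; Hill-fit EC50.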
# [17] = molecular target: Thyroid hormone receptor beta (Homo sapiens) (UniProt P10828); assay: qHTS assay for small molecule agonists of thyroid hormone receptor beta signaling (AID 588545; calls by dose curve)
# How it was run: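 Beta-lactamase reporter activity under TR response element control is measured in HEK 293 cells after 18 hrs compound exposure. Signal is ratiometric CCF4 fluorescence, 460/530 nm.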
# [18] = qHTS assay for small molecule antagonists of retinoid X receptor alpha signaling (AID 588546; active = well fitted inhibition curve with a large enough effect in the signal ratio, with a control signal flat, not every such curve was filed as active; the % refers to the signal ratio;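 note: cells stimulated with 9-cis-retinoic acid as agonist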); conditions: HEK293T RXRa-UAS-bla, beta-lactamase ratio, antagonist mode; measured here: W530 green channel, cytotoxicity proxy
# How it was run: (§1)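 Beta-lactamase reporter inhibition, read as CCF4 fluorescence ratio (ex 405, em 460/530 nm) after 2 h at RT. HEK293T UAS-bla cells, 2500/well, were stimulated with 9-cis-RA at 500 or 100 nM final alongside test compound for 18 h at 37 C.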
# [19] = molecular target: Retinoic acid receptor RXR-alpha (Homo sapiens) (UniProt P19793); assay: as above; conditions: HEK293T RXRa-UAS-bla, beta-lactamase ratio, antagonist mode
# How it was run: as §1
# [20] = molecular target: Thyroid hormone receptor beta (Homo sapiens) (UniProt P10828); assay: qHTS assay for small molecule antagonists of thyroid hormone receptor beta signaling (AID 588547; active = well fitted inhibition curve with a large enough effect in the signal ratio, with a control signal flat, not every such curve was filed as active; the % refers to the signal ratio;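 note: cells stimulated with 0.4 nM T3 agonist during compound exposure; series mostly up to about 77 µM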); conditions: TR-UAS-bla HEK293, beta-lactamase ratio, antagonist mode, 18 h
# How it was run: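 Inhibition of T3-driven (0.4nM final) beta-lactamase reporter activity was measured over 0.59 nM to 92 uM compound after 18 h at 37 C. The cells were GripTite HEK293 TR-UAS-bla in charcoal/dextran-stripped serum, with CCF4 ratio read-out and IC50 from Hill fits.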
# [21] = molecular target: Voltage-gated inwardly rectifying potassium channel KCNH2 (Homo sapiens) (UniProt Q12809); assay: qHTS Assay for Small Molecule Inhibitors of the Human hERG Channel Activity (AID 588834);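 note: top concentration of the series differs between compounds; lower thallium flux fluorescence means stronger hERG block; nearly all actives have a fitted effect of over 50% in size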
# How it was run: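 Blockade is seen as reduced FluxOR thallium-flux fluorescence in U2OS cells expressing hERG from a BacMam construct, in Opti-MEM with 2% FCS. Concentration-response data fitted to the Hill equation for AC50.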
# [22] = qHTS assay for small molecule activators of the p53 signaling pathway (AID 651743; active = well fitted activation curve with a large enough effect in the signal ratio, not every such curve was filed as active; the % refers to the signal ratio; note: series mostly up to about 92 µM); conditions: HCT-116 p53RE-bla, beta-lactamase FRET ratio, 16 h; activation: stronger effect = higher value
# How it was run: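 Screen for p53 pathway agonists uses stably transfected p53RE-bla HCT-116 cells, 4,000 per well, treated 16 h at 37 C with compounds in DMSO.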
# [23] = qHTS assay for small molecule activators of the nuclear factor-kappa B (NF-kB) signaling pathway (AID 651749; active = well fitted activation curve with a large enough effect in the signal ratio; the % refers to the signal ratio; note: series mostly up to about 77 µM); conditions: NF-kB-bla ME-180 cells, beta-lactamase FRET ratio, 16 h; activation: stronger effect = higher value
# How it was run: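 Stably transfected ME-180 line; NF-kB response element upstream of beta-lactamase. Treatment: compound or DMSO, 16 hr. Detection: fluorescent FRET substrate.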
# Vitamin D3 receptor (Homo sapiens), sequence (P11473 whole entry, looked up): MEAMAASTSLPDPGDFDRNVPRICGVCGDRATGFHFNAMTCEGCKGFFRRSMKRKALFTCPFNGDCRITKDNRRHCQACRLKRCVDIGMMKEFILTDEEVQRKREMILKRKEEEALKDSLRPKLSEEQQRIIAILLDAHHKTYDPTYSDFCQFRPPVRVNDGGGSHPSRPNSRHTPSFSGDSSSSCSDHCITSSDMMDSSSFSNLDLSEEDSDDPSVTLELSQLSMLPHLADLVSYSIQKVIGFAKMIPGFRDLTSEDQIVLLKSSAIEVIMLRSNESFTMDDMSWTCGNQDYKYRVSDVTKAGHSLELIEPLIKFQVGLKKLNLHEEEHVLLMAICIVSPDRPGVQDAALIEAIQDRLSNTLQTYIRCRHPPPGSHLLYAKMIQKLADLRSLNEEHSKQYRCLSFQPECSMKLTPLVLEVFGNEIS
# Thyroid hormone receptor beta (Homo sapiens), sequence (P10828 whole entry, looked up): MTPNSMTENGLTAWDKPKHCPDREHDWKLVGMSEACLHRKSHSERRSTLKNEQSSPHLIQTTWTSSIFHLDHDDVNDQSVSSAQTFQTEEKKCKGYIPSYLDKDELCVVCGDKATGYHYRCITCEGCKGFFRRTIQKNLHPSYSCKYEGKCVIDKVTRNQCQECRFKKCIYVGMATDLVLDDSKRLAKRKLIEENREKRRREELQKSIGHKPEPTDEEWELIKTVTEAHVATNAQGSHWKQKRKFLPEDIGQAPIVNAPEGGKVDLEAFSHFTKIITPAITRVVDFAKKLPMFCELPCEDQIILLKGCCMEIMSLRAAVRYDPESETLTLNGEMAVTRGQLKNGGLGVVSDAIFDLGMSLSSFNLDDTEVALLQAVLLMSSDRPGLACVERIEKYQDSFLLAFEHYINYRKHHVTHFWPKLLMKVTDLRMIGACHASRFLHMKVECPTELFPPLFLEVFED
# Retinoic acid receptor RXR-alpha (Homo sapiens), sequence (P19793 whole entry, looked up): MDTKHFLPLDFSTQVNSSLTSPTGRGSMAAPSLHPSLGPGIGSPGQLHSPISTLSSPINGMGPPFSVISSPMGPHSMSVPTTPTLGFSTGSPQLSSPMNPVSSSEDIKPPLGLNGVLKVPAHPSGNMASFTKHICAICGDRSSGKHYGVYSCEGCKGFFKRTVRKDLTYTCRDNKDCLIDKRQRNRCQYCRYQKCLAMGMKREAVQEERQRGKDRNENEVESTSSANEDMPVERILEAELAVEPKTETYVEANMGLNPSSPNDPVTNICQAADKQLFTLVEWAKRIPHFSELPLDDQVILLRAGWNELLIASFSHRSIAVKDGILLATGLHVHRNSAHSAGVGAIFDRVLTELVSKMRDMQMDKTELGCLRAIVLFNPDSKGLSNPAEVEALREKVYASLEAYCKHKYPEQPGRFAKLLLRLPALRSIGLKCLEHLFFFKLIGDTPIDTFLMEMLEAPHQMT
# Peroxisome proliferator-activated receptor gamma (Homo sapiens), sequence (P37231 whole entry, looked up): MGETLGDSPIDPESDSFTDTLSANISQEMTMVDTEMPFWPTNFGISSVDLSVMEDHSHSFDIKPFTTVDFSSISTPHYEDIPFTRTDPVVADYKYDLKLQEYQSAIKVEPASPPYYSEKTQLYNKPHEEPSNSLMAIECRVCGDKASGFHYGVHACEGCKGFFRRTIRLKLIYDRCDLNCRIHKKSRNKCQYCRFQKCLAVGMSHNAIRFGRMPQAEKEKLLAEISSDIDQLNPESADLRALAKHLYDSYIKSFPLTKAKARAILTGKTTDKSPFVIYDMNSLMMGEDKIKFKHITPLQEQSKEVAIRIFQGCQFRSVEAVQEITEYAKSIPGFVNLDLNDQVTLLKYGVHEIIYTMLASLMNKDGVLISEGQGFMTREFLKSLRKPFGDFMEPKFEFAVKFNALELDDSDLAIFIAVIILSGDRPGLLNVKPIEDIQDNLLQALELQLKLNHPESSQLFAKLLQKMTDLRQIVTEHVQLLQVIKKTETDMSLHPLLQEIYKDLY
# Voltage-gated inwardly rectifying potassium channel KCNH2 (Homo sapiens), sequence (Q12809 whole entry, looked up): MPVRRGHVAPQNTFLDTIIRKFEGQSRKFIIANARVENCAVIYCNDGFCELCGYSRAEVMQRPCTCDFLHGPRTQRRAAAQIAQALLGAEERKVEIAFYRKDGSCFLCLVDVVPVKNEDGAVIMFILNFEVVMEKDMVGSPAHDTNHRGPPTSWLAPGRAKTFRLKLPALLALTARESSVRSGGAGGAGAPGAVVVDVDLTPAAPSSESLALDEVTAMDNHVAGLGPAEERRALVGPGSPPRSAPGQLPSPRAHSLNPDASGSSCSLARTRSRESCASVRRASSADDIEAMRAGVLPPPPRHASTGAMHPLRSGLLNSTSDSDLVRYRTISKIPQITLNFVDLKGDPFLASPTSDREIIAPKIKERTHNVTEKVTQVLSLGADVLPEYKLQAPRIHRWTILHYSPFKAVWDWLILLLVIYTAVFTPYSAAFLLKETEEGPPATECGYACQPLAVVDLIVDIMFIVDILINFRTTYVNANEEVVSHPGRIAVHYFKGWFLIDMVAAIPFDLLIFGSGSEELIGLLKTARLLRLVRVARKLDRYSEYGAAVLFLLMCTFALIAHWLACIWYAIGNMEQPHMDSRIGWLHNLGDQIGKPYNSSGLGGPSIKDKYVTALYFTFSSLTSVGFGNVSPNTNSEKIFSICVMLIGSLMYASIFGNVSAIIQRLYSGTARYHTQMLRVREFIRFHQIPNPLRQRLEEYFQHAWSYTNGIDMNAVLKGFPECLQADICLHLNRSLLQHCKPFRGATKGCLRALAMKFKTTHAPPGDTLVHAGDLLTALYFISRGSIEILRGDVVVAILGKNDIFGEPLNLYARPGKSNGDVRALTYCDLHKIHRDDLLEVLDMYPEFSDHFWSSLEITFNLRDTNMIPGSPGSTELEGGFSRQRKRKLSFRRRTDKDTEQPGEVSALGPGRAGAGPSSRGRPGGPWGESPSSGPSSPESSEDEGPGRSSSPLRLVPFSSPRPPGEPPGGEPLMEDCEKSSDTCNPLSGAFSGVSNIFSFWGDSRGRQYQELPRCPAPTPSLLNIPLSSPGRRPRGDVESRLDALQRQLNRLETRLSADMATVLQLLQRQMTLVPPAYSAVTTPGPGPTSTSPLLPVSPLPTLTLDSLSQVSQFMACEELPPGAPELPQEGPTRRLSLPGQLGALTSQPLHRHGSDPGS
# Androgen receptor (Homo sapiens), sequence (P10275 whole entry, looked up): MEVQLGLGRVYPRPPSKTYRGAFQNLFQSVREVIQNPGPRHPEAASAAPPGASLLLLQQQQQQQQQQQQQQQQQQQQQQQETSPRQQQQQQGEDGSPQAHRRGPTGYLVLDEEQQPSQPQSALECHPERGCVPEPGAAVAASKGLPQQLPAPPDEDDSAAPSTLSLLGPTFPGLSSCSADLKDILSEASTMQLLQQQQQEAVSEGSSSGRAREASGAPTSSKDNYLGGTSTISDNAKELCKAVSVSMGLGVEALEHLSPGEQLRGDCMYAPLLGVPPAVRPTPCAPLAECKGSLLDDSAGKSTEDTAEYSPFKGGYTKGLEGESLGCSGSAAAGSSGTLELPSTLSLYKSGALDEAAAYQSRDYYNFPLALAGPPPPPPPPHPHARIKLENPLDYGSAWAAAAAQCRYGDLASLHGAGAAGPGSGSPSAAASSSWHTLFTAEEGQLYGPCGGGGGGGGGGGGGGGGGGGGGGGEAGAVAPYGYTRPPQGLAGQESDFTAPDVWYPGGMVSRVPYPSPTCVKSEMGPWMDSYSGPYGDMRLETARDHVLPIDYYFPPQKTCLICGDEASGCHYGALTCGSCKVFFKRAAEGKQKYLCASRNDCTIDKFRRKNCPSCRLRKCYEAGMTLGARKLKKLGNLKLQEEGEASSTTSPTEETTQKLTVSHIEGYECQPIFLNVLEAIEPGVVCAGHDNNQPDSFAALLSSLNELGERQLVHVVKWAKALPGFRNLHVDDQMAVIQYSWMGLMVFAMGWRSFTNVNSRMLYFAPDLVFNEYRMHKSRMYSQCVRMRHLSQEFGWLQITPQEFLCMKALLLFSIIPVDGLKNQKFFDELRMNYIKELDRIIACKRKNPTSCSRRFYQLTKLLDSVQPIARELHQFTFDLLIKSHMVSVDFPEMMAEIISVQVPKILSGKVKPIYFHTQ
# Glucocorticoid receptor (Homo sapiens), sequence (P04150 whole entry, looked up): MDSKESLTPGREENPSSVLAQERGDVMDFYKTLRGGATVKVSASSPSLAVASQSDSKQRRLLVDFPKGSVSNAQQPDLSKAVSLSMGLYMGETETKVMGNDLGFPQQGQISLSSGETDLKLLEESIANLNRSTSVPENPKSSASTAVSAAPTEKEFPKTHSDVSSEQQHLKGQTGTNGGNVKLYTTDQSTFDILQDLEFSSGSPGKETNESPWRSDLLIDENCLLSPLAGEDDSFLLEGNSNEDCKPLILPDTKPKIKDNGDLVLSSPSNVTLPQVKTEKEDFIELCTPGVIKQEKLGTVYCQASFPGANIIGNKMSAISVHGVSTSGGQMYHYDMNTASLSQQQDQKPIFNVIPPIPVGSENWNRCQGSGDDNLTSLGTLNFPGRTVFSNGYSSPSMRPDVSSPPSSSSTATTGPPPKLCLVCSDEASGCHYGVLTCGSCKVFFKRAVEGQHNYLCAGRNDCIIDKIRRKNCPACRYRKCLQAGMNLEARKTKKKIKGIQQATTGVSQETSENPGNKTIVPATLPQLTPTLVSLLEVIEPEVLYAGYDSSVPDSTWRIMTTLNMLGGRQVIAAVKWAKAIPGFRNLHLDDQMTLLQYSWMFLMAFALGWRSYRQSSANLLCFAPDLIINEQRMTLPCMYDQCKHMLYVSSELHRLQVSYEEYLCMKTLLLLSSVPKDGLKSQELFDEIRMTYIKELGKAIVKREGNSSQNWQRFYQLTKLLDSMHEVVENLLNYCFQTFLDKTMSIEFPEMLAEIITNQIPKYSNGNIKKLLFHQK
smiles,measurement,setting,value
COC1=CC(=O)OC(CCc2ccccc2)C1 (stereo not drawn),Potency,[1],inactive
same,Potency,[2],inactive
same,Potency,[3],inactive
same,Potency,[4],inactive
same,Potency,[5],inactive
same,Potency,[6],inactive
same,Potency,[7],inactive
same,Potency,[8],inactive
same,Potency,[9],inactive
same,Potency,[10],inactive
same,outcome,[11],inactive
same,activation,[12],-22.1% (inactive)
same,activation,[13],-4.92% (inactive)
same,outcome,[14],inactive
same,outcome,[15],inactive
same,outcome,[16],inactive
same,outcome,[17],inactive
same,max response,[18],-2.34%
same,max response,[19],14.2% (inactive)
same,activity change % (negative = inhibition),[20],3.59% (inactive)
same,Potency,[21],inactive
same,activation,[22],-2.49% (inactive)
same,activation,[23],-1.07% (inactive)
